Only some compounds are listed: those with a hit (about 1.2% of all), similar ones and a draw of the others.
Avidin fluor: compound fluoresces at 488/530 nm on avidin beads; AID 1775; compound fluorescence 488/530 nm, flow cytometry; hits give high values; hit rate 0.38% among 220,000; fluorescence (KMESF) at 10 µM; in the data active means fluorescence above about 47
RGS7-Gao: modulates binding of RGS7 to human Galphao. P09471. Multiplexed bead flow cytometry; actives lie on both sides. binding response (% of control), % at 10 µM. hit rate 0.35% among 220,000. AID 1439; in the data active means binding response below about 49% or above about 150%; inconclusive means no clear call, values can overlap the other calls; inactive means in between;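 further: fluorescent Galphao held in activated GDP-AlF4 state binding bead-coupled RGS7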
Target sequence (P09471 whole entry, looked up): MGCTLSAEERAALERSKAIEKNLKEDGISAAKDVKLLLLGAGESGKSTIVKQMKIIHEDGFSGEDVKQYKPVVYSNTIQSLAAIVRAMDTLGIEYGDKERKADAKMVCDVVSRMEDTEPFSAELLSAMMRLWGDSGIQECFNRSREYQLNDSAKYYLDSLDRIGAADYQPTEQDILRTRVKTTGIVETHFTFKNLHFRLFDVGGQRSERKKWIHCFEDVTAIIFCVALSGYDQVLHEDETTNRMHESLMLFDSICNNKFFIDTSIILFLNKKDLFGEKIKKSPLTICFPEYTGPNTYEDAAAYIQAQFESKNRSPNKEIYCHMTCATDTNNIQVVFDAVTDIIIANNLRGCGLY
RGS4-Gao reg: modulates binding of RGS4 to human Galphao; P09471; hit rate 0.33% among 220,000; Multiplexed bead flow cytometry; actives lie on both sides; AID 1415; binding response (% of control), % at 10 µM; in the data active means binding response below about 49% or above about 150%; inactive means in between;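 further: fluorescent Galphao activated with aluminum fluoride binding bead-coupled RGS4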
RGS16-Gao: RGS16-Galphao interaction regulator (human). bead-based flow cytometry RGS16-Galphao binding, fluorescence; actives lie on both sides. O15492+P09471. hit rate 0.38% among 220,000. binding response (% of control), % at 10 µM;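 further: Galphao activated by GDP with aluminum fluoride before binding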
Target sequence (O15492 whole entry, looked up): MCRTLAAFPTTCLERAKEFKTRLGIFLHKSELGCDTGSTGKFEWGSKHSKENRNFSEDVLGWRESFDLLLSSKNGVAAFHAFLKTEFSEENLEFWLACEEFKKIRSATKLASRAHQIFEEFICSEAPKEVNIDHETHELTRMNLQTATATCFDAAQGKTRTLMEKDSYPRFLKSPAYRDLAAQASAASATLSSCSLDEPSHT
Target sequence (P09471 whole entry, looked up): as the sequence (P09471 whole entry, looked up) above
RGS8-Gao reg: regulators of human RGS8-Galphao interaction; P09471; multiplexed bead flow cytometry, RGS8-Galphao binding; actives lie on both sides; response (percent of control binding), % at 10 µM; hit rate 0.34% among 220,000; in the data active means response below about 60% or above about 140%; inactive means in between;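 further: Galphao activated as the GDP aluminium fluoride complex binding bead-coupled RGS8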
GSH fluor: compound fluoresces at 488/530 nm on GSH beads | GSH beads flow cytometry, compound fluorescence 488/530 nm; hits give high values | hit rate 0.25% among 190,000 | AID 1776 | fluorescence (KMESF) at 10 µM; in the data active means fluorescence above about 89;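 further: glutathione beads carrying GST-tagged Bcl family fusion proteins plus one bare bead set; values are compound well signal with DMSO vehicle wells as background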
RGS-Gao: RGS4-Galphao interaction regulator (human); shares compounds with RGS16-Gao; multiplexed bead flow cytometry, RGS–Galpha-o binding; RGS4–Galpha-o binding response, % at 10 µM; hit rate 99% among 1,600;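 further: fluorescently labeled Galpha-o bound to GDP with aluminium fluoride binding biotinylated RGS beads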
Avidin counter: interferes with biotinylated probe binding to avidin beads. shares compounds with RGS16-Gao. streptavidin beads, fluorescein-biotin binding, flow cytometry. inhibition, % at 10 µM. 1,700 tested, under 10 active. AID 1783;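 active means inhibition above 50%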;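 further: median green fluorescence of gated singlet beads compared with DMSO control wells; 0% = DMSO wells and 100% = complete loss of bead fluorescence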
RGS8-Gao single: confirmation of regulators of human RGS8-Galphao interaction; shares compounds with RGS16-Gao; bead-based flow cytometry RGS8-Galphao binding, fluorescence; actives lie on both sides; binding response (% of control), % at 10 µM; hit rate 3% among 1,700; in the data active means binding response below about 72% or above about 130%; inactive means in between;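 further: Galphao activated as GDP AlF4 complex before binding bead RGS8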
RGS7-Gao confirm: confirmation of regulators of human RGS7-Galphao interaction | bead-based flow cytometry RGS7-Galphao binding; actives lie on both sides | response (percent of control binding), % at 10 µM | hit rate 7.8% among 1,700 | shares compounds with RGS16-Gao; in the data active means response below about 75% or above about 130%; inactive means in between;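 further: fluorescent Galphao activated with GDP and aluminum fluoride binding bead-coupled RGS7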
RGS16-Gao single: confirmation of regulators of human RGS16-Galphao interaction; shares compounds with RGS16-Gao; bead-based flow cytometry, RGS16-Galphao binding; actives lie on both sides; response (% of control binding), % at 10 µM; hit rate 4% among 1,700; AID 1838; in the data active means response below about 74% or above about 130%; inactive means in between;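 further: Galphao activated as the GDP aluminium fluoride complex binding bead-coupled RGS16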
RGS4-Gao confirm: confirmation of regulators of human RGS4-Galphao interaction | shares compounds with RGS16-Gao | RGS4-Galphao binding, multiplexed bead flow cytometry; actives lie on both sides | binding response (% of control), % at 10 µM | hit rate 4% among 1,700 | AID 1840; in the data active means binding response below about 74% or above about 130%; inactive means in between
RGS19-Gao single: confirmation of regulators of human RGS19-Galphao interaction; shares compounds with RGS16-Gao; bead-based flow cytometry RGS19-Galphao binding; actives lie on both sides; response (percent of control binding), % at 10 µM; hit rate 5% among 1,700; AID 1841; in the data active means response below about 50% or above about 160%; inactive means in between;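 further: 100% = no compound control and 0% = blank background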
* hit, by the source's call; [ ] = remark or other dose. Unless noted, how the calls were made is not given here.

How did COc1ccc(Cn2c(CCC(=O)Nc3ccc(C)cc3)nc3cccnc32)cc1 do in these assays?
Avidin fluor: 53*; RGS7-Gao: 111; RGS4-Gao reg: 156*[activator]; RGS16-Gao: 154; RGS8-Gao reg: 101; GSH fluor: 36; Avidin counter: 0; RGS8-Gao single: 102; RGS7-Gao confirm: 99; RGS16-Gao single: 95; RGS4-Gao confirm: 97; RGS19-Gao single: 69

Results for Cc1cccc(N=Cc2[nH]c3ccc(Br)c(Cl)c3c2O)c1 ?
Avidin fluor: 33; RGS7-Gao: 153*[activator]; RGS4-Gao reg: 142; RGS16-Gao: 139; RGS8-Gao reg: 104; GSH fluor: 16; RGS-Gao: 142*

Results for Cc1ccc(OCC(=O)O/N=C(\N)Cc2ccc(Cl)cc2)cc1 ?
Avidin fluor: 27; RGS7-Gao: 96; RGS4-Gao reg: 99; RGS16-Gao: 98; RGS8-Gao reg: 102; GSH fluor: 24

How did CCN1c2cccc3cccc(c23)S1(=O)=O do in these assays?
Avidin fluor: 21; RGS7-Gao: 155*[activator]; RGS4-Gao reg: 155*[activator]; RGS16-Gao: 152; RGS8-Gao reg: 131; GSH fluor: 32; Avidin counter: -1; RGS8-Gao single: 102; RGS7-Gao confirm: 104; RGS16-Gao single: 103; RGS4-Gao confirm: 101; RGS19-Gao single: 100

What do the screens show for `CCOC(=O)C(C(=O)OCC)C1OC(=O)c2cc3c(cc21)C(=O)OC3C(C(=O)OCC)C(=O)OCC` (stereo unspecified)?
Avidin fluor: 200*; RGS7-Gao: 359*[activator]; RGS4-Gao reg: 141; RGS16-Gao: 124; RGS8-Gao reg: 87; GSH fluor: 14; RGS-Gao: 141*; Avidin counter: 2; RGS8-Gao single: 89; RGS7-Gao confirm: 87; RGS16-Gao single: 89; RGS4-Gao confirm: 91; RGS19-Gao single: 82

How did S=C(Nc1ccc2nc(-c3ccccn3)c(-c3ccccn3)nc2c1)N1CCCCC1 do in these assays?
Avidin fluor: 9; RGS7-Gao: 99; RGS4-Gao reg: 100; RGS16-Gao: 101; RGS8-Gao reg: 100; GSH fluor: 14

What do the screens show for `O=C(N/N=C\c1c(O)ccc2ccccc12)c1ccc(Cn2cccn2)o1`?
Avidin fluor: 1; RGS7-Gao: 58; RGS4-Gao reg: 57; RGS16-Gao: 12*; RGS8-Gao reg: 43*; GSH fluor: 9; RGS-Gao: 57*; Avidin counter: -1; RGS8-Gao single: 94; RGS7-Gao confirm: 88; RGS16-Gao single: 90; RGS4-Gao confirm: 93; RGS19-Gao single: 128

Results for COc1ccc(OCCNS(=O)(=O)c2ccc3oc4ccccc4c3c2)cc1 ?
Avidin fluor: 10; RGS7-Gao: 103; RGS4-Gao reg: 103; RGS16-Gao: 110; RGS8-Gao reg: 100; GSH fluor: 10

How did OC(c1ccc(Cl)cc1)C(O)c1nc2ccccc2[nH]1 (stereo unspecified) do in these assays?
Avidin fluor: 4; RGS7-Gao: 109; RGS4-Gao reg: 121; RGS16-Gao: 303; RGS8-Gao reg: 141*[activator]; GSH fluor: 60; RGS-Gao: 121*

How did COC(=O)c1ccc(Oc2ccc3nnc(C)n3n2)cc1 do in these assays?
Avidin fluor: 6; RGS7-Gao: 116; RGS4-Gao reg: 122; RGS16-Gao: 389; RGS8-Gao reg: 142*[activator]; GSH fluor: 64; RGS-Gao: 122*; Avidin counter: -1; RGS8-Gao single: 100; RGS7-Gao confirm: 94; RGS16-Gao single: 97; RGS4-Gao confirm: 99; RGS19-Gao single: 95

How did COc1ccccc1OCCOCCOc1ccc(C)cc1Br do in these assays?
Avidin fluor: 7; RGS7-Gao: 89; RGS4-Gao reg: 89; RGS16-Gao: 22*; RGS8-Gao reg: 80; GSH fluor: 10; RGS-Gao: 89*; Avidin counter: -2; RGS8-Gao single: 101; RGS7-Gao confirm: 98; RGS16-Gao single: 100; RGS4-Gao confirm: 101; RGS19-Gao single: 96

How did COc1ccc(-n2c(SCC(=O)Nc3cccc(S(N)(=O)=O)c3)nc3ccccc3c2=O)cc1OC do in these assays?
Avidin fluor: 7; RGS7-Gao: inconclusive; RGS4-Gao reg: 100; RGS16-Gao: 98; RGS8-Gao reg: 101

What do the screens show for `C=C1SC(=Nc2c(C)cccc2Cl)N(C(=O)c2sc3ccccc3c2Cl)C12CCCCC2`?
Avidin fluor: 8; RGS7-Gao: inconclusive; RGS4-Gao reg: 116; RGS16-Gao: 117; RGS8-Gao reg: 109

Results for O=C1c2ccccc2C(=O)N1CCc1ccccn1 ?
Avidin fluor: 3; RGS7-Gao: 117; RGS4-Gao reg: 127; RGS16-Gao: inactive; RGS8-Gao reg: 153*[activator]; GSH fluor: 24; RGS-Gao: 127*; Avidin counter: 1; RGS8-Gao single: 102; RGS7-Gao confirm: 100; RGS16-Gao single: 99; RGS4-Gao confirm: 98; RGS19-Gao single: 54

Results for CCCc1cc(C(=O)OC)c(NC(=O)c2cc(C)on2)s1 ?
Avidin fluor: 19; RGS7-Gao: 99; RGS4-Gao reg: 99; RGS16-Gao: 101; RGS8-Gao reg: 99; GSH fluor: 22

How did O=C(CSc1nnc(-c2cnccn2)n1Cc1ccco1)c1ccc2ccccc2c1 do in these assays?
Avidin fluor: 2; RGS7-Gao: 25*; RGS4-Gao reg: 29*; RGS16-Gao: 19*; RGS8-Gao reg: 22*; GSH fluor: 31; Avidin counter: 1; RGS8-Gao single: 103; RGS7-Gao confirm: 104; RGS16-Gao single: 105; RGS4-Gao confirm: 105; RGS19-Gao single: 111

Screens: PubChem BioAssay, NMMLSC
